Source: PubChem BioAssay (The Scripps Research Institute Molecular Screening Center)
MOR-DOR ag-1: OPRM1-OPRD1 heterodimerization agonism; AID 504326; P35372+P41143; 340,000 compounds, 0.3% hits; activation, % at 9.3 µM; cells, luminescence
HTR5A inv ag: inverse agonist of human HTR5A in OPRM1-OPRD1 counter-screen | 340,000 compounds, 0.083% hits | inhibition, % at 9.3 µM | HTR5A cell line, luminescence, inverse agonism | AID 504634 | P47898; in the data active = inhibition mostly above about 23%, no sharp cut-off; inactive = mostly below about 18%
Target sequence (P47898 whole entry, looked up): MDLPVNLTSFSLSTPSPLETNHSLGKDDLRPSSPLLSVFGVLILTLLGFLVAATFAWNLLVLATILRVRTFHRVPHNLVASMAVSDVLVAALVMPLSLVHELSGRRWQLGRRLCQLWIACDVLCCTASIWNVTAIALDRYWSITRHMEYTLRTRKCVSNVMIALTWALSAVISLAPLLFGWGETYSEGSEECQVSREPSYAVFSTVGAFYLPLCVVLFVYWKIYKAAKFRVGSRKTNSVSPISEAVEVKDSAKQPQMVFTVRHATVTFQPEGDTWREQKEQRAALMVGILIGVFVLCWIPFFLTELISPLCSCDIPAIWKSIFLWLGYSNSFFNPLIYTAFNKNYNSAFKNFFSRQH
HTR5A ag: activates human HTR5A in OPRM1-OPRD1 agonist counter-screen; 340,000 compounds, 0.61% hits; activation, % at 9.3 µM; AID 504692; HTR5A agonist assay, luminescence, cell-based; P47898; in the data active = activation mostly above about 9.5%, no sharp cut-off; inactive = mostly below about 7.6%
MOR-DOR inv ag: inverse agonists of human mu-delta opioid receptor heterodimerization | 340,000 compounds, 0.21% hits | cell-based MOR-DOR heterodimer luminescence, inverse agonism | inhibition, % at 9.3 µM; in the data active = inhibition above about 22%, passing the limit was not always enough
MOR-DOR ag-2: opioid heterodimer agonism, HTR5A counter-screen | activation, % at 9.3 µM | 800 compounds, 13% hits | shares compounds with HTR5A ag | AID 504913 | U2OS counter-screen cells, complementation luminescence, 3 h
HTR5A ag confirm: confirmation of human HTR5A agonists; shares compounds with HTR5A ag; HTR5A agonist cell assay, luminescence; activation, % at 9.3 µM; 800 compounds, 17% hits; AID 504915; in the data active = activation above about 17%
Large screens that a line does not name were inactive (follow-up assays come after a bar, where shown). Compounds with a hit are over-represented: about 1.1% of the library has one in this group of screens. Cut-off read from the data, not from the text of the source, unless noted: active = activation above about 18%; inactive = the rest.

CC1CN(S(=O)(=O)c2cc(C(=O)NCCC3=CCCCC3)ccc2Cl)CC(C)O1 (centres undefined)	none
Cc1cc(NC(=O)CSc2nc(-c3ccc(Cl)cc3)cs2)no1	HTR5A ag 20.3 | MOR-DOR ag-2 inactive | HTR5A ag confirm inactive
CC(=O)c1nn(-c2cccc(C)c2)cc1C(=O)c1cccc(Br)c1	none
O=C(c1ccc(Cl)c(S(=O)(=O)N2CCCC2)c1)N1CCN(c2ccccc2F)CC1	HTR5A ag 20.9 | MOR-DOR ag-2 inactive | HTR5A ag confirm inactive
CCNC(=S)NNC(=O)CSc1nc2ccccc2[nH]1	none
Cc1onc(-c2ccccc2)c1C(=O)N/N=C/c1ccc([N+](=O)[O-])c(O)c1	HTR5A ag 20.3 | MOR-DOR ag-2 inactive | HTR5A ag confirm inactive
CCCc1[nH]n(-c2ccc([N+](=O)[O-])cc2)c(=O)c1C=NCCc1c[nH]c2ccccc12	HTR5A ag 20 | MOR-DOR ag-2 inactive | HTR5A ag confirm inactive
Cn1c(SCC(=O)NCC2CCCO2)nc2c([nH]c3ccccc32)c1=O (centres undefined)	HTR5A ag 22.4 | MOR-DOR ag-2 inactive | HTR5A ag confirm inactive
CCCc1nc2ccc(NC(=O)c3cccs3)cc2c(=O)n1Cc1ccccc1Cl	none
Cc1ccc(C)c(N2CCN(C(=O)Nc3ccc4c(c3)N(C)C(=O)CS4)CC2)c1	none
CCn1c2ccccc2c2cc(NC(=O)CSc3nnc(-c4ccc(OC)cc4)n3N)ccc21	HTR5A ag 19.4 | MOR-DOR ag-2 inactive | HTR5A ag confirm inactive
O=C(NCCn1cccn1)C1CCC(=O)N(CC2CCCCC2)C1 (centres undefined)	HTR5A ag 25.4 | MOR-DOR ag-2 inactive | HTR5A ag confirm inactive
Cc1c(N=C/C=C/c2ccccc2)c(=O)n(-c2ccccc2)n1C	none
Cn1c(=O)n(C)c2cc(C(=O)O)ccc21	none
COCCNC(=O)NC(=O)CN1CCN(C(c2ccccc2)c2ccccc2)CC1	none
CCOc1ccc(C2=CS/C(=C(\C#N)c3nnc4n3CCCCC4)N2CC)cc1	HTR5A ag 15 | MOR-DOR ag-2 inactive | HTR5A ag confirm inactive
O=C(O)c1ccc(NS(=O)(=O)c2cc(Cl)ccc2Cl)cc1	HTR5A ag 15.9 | MOR-DOR ag-2 inactive | HTR5A ag confirm inactive
COc1cc(CNCCc2ccccc2)cc(Br)c1OCC(=O)Nc1ccccc1C	HTR5A ag 18 | MOR-DOR ag-2 inactive | HTR5A ag confirm inactive
O=C(COc1ncnc2ccccc12)Nc1cc([N+](=O)[O-])ccc1F	HTR5A ag 19 | MOR-DOR ag-2 inactive | HTR5A ag confirm inactive
O=C(COc1cccc2ccccc12)Nc1ccc(Cl)cc1C(=O)O	HTR5A ag 44.9 | MOR-DOR ag-2 inactive | HTR5A ag confirm 46.0
CCc1ccc(N2CC(C(=O)OCC(=O)N(CC)c3c(N)n(Cc4ccccc4)c(=O)[nH]c3=O)CC2=O)cc1 (centres undefined)	none
COc1cccc(Nc2nc(CC(C)=O)ns2)c1	HTR5A ag 19.1 | MOR-DOR ag-2 inactive | HTR5A ag confirm inactive
CN(C)CCOC1c2ccccc2CCc2ccc3ccccc3c21 (centres undefined)	none
O=C(Nc1ccc(Cl)cc1)c1nc[nH]c1C(=O)N1CCN(c2ccccc2)CC1	none
COC(=O)NNC(=O)c1ccc(Cl)cc1Cl	none
CN(C)C(=O)CCc1ccc2c3c([nH]c2c1)[C@]1(C)[C@@H](C(=O)N2CCCCC2)C[C@H](CC(=O)NCCCn2ccnc2)C(=O)N1CC3	none
Cc1cc(C(=O)COC(=O)C2=COCCO2)c(C)n1-c1cccc(F)c1	HTR5A ag 15.7 | MOR-DOR ag-2 inactive | HTR5A ag confirm inactive
O=C(CSC1=NCCS1)N1CCN(c2ccc(Cl)cc2)CC1	none
Oc1ccc(CNc2ccc(F)cc2)c2cccnc12	HTR5A ag 23.4 | MOR-DOR ag-2 inactive | HTR5A ag confirm inactive
O=c1[nH]c(C2CCN(S(=O)(=O)c3ccc(C(F)(F)F)cc3)CC2)nc2c1nnn2Cc1ccc(F)cc1	HTR5A ag 18.1 | MOR-DOR ag-2 inactive | HTR5A ag confirm inactive
O=C(NC(=O)c1ccc(Cl)cc1)OC1CCCCC1	none
C#CC(=O)CC1(CN(Cc2ccccc2)C(=O)OC(C)(C)C)CCCCC1	HTR5A ag 17.1 | MOR-DOR ag-2 33.8 | HTR5A ag confirm inactive
COc1ccc(C(C)(C)C)cc1NC(=O)c1ccc2ncsc2c1	HTR5A ag 16.3 | MOR-DOR ag-2 inactive | HTR5A ag confirm inactive
CNc1ccccc(-c2ccc3ccccc3n2)c1=O	HTR5A ag 15 | MOR-DOR ag-2 inactive | HTR5A ag confirm 39
COc1ccc2[nH]cc(CCNC(=O)C3CC(=O)N(c4ccc(Cl)cc4)C3)c2c1 (centres undefined)	HTR5A ag 32.6 | MOR-DOR ag-2 inactive | HTR5A ag confirm inactive
COc1ccccc1CN(C)C(=O)CN1CCN(C(=O)c2cccs2)CC1	HTR5A ag 15 | MOR-DOR ag-2 inactive | HTR5A ag confirm 32
CCN1C[C@@H]2[C@@H]3C(=O)N(C)C(=O)[C@@H]3[C@](Cc3ccccc3)(C(=O)OC)N2C1=NC1CCCCC1	none
O=C(N/N=C/c1ccc(O)cc1)c1ccc(COc2cc(Cl)ccc2Cl)o1	HTR5A ag 14 | MOR-DOR ag-2 41 | HTR5A ag confirm inactive
COc1ccc(CCNC(=O)COc2cc(O)c3c(c2)OC(C)(C)CC3=O)cc1OC	none
O=C(Nc1sc2c(c1C(=O)NCCO)CCCC2)c1ccco1	none
CCc1ccc(Nc2nnc(SCC(=O)NC(=O)c3cccn3C)s2)cc1	HTR5A ag 15 | MOR-DOR ag-2 inactive | HTR5A ag confirm inactive
Cc1ccccc1Nc1nc(N)nc(CCl)n1	none
Cc1c(C(=O)N(Cc2ccccc2)C2CCS(=O)(=O)C2)oc2ccccc12 (centres undefined)	none
O=S1(=O)CC2N=C(N(Cc3ccc(F)cc3Cl)c3ccccc3F)SC2C1 (centres undefined)	none
CCCCNC(=O)CCC(=O)N1CCN(C(c2ccccc2)c2ccccc2)CC1	none
Clc1ccc(-c2nsc(N3CCOCC3)n2)c(Cl)c1	none
CSCCC(NS(=O)(=O)c1ccc(C)cc1)C(=O)N1CC=C(c2ccccc2)CC1 (centres undefined)	none
CS(=O)(=O)c1ccc2nc(NC(=O)CCNC(=O)c3ccc([N+](=O)[O-])cc3)sc2c1	HTR5A ag 19.6 | MOR-DOR ag-2 inactive | HTR5A ag confirm inactive
Cc1nc2cc(NC(=O)N3c4ccccc4CC3C)ccc2n1C (centres undefined)	HTR5A ag 22.4 | MOR-DOR ag-2 inactive | HTR5A ag confirm 24.4
CCc1ccc(CCC(=O)Nc2ncc(Cc3ccccc3Cl)s2)o1	HTR5A ag 16.9 | MOR-DOR ag-2 21.6 | HTR5A ag confirm inactive
O=C(c1ccc(Cl)c(S(=O)(=O)N2CCCC2)c1)N1CCN(c2ncccn2)CC1	HTR5A ag 20.4 | MOR-DOR ag-2 inactive | HTR5A ag confirm inactive
O=C(COC(=O)c1cnccn1)NCCc1ccc(Cl)cc1	none
COc1cc(S(=O)(=O)N2CCN(c3ccccn3)CC2)ccc1Br	none
